mcGAS MS inh: blocks mouse cGAS cGAMP production | Q8C6L5 | recombinant mouse cGAS, cGAMP by RapidFire MS | inhibition, % at 12.5 µM | 130,000 compounds, 0.18% hits | AID 1259397;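 active = inhibition of cGAS enzyme activity at or above 60%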;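 note: enzyme stimulated by 45 bp dsDNA with ATP and GTP substrates; cGAMP share of summed cGAMP plus half ATP and half GTP signals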
Target sequence (Q8C6L5 whole entry, looked up): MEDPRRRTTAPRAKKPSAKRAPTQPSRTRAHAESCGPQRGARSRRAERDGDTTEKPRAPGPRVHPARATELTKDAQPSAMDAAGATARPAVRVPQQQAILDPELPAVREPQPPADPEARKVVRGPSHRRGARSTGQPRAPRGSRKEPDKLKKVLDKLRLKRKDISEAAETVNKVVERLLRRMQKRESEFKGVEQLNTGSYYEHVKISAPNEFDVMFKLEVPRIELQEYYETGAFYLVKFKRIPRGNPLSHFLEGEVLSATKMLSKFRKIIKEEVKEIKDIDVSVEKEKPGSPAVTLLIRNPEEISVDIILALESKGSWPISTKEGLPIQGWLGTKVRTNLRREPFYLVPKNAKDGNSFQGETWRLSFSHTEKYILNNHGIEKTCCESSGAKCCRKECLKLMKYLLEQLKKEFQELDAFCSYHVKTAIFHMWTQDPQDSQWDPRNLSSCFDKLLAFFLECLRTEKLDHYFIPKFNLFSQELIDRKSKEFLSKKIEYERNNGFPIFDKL
An asterisk follows results filed as active. This excerpt belongs to a sample that is enriched for hits.

SMILES | mcGAS MS inh
Cn1cnnc1SCC(=O)Nc1ccc2oc3ccccc3c2c1 | -2
CC1=C(c2ccc(Cl)cc2)[N+](=O)C(C)(c2ccc(Br)cc2)N1[O-] (stereo unspecified) | 90*
Cc1nnc2sc(-c3cccc(NC(=S)NC(=O)c4cc5ccccc5o4)c3)nn12 | -5
COc1cccc(CC2(CO)CCCN(Cc3ccc(SC)cc3)C2)c1 (stereo unspecified) | -4
O=C(C=Cc1ccco1)Nc1sc2c(c1C(=O)O)CCCCC2 | -1
Cc1nccn1-c1ccccc1CNc1cccc(F)c1C#N | -24
CCN(CC)CCNC(=O)c1cnc(C(C)(C)C)s1 | -20
O=c1[nH]c2c(-c3ccccc3)c(O)cn2c2c1sc1ccccc12 | 70*
N#Cc1ccccc1NC(=O)C1=COCCO1 | -8
N#Cc1ccc(/C=C2\CS(=O)(=O)c3c(F)cccc3C2=O)cc1 | 63*
COc1ccc(CCC(=O)N2CCN(Cc3nnc(C4CC4)o3)CC2)cc1 | 94*
CC(C)c1cc(C2CCN(C(=O)c3nc(C(C)C)cs3)CC2)[nH]n1 | -25
O=C(NC1CC2CCC1O2)c1sccc1C1CC1 (stereo unspecified) | -16
CC(C)c1cc(-c2nnc3sc(-c4cccnc4)nn23)n[nH]1 | -5
C=CCn1cc(-c2c(-c3ccccc3)ncn2Cc2nccn2CC)cn1 | -11
CCOc1ccc(CN(C)Cn2[nH]c(-c3cccs3)nc2=S)cc1 | -4
COc1ccc(C=Cc2sc3ccccc3[n+]2CCCS(=O)(=O)O)cc1OCc1ccccc1 | -2
Cc1cc(NCc2ccc(Cl)cc2)n(C2CCS(=O)(=O)C2)n1 (stereo unspecified) | -21
O=C(Nc1ccccc1)c1cccc(-n2cc[nH]c2=S)c1 | -8
CC(C)c1ccc(CN2CCCC3(CCN(C(=O)c4ccnc(N)c4)C3)C2)cc1 (stereo unspecified) | -6
C=CCNC(=O)NC(=O)Cn1nnc(-c2cccs2)n1 | -16
O=C(NCCN1C(=O)SC(=Cc2cccs2)C1=O)c1ccccn1 | -4
Nc1nc2[nH]cc(CCc3ccc(C(=O)N[C@H](CCC(=O)O)C(=O)O)cc3)c2c(=O)[nH]1 | 5
Cc1cc(OCC(=O)NNC(=O)Nc2ccccc2)cc(C)c1Cl | -1
COC(=O)c1sc(NC(=O)c2cc3ccccc3o2)nc1C | 15
O=C(OC[C@H]1O[C@H](OC(=O)c2cc(O)c(O)c(OC(=O)c3cc(O)c(O)c(O)c3)c2)[C@H](OC(=O)c2cc(O)c(O)c(OC(=O)c3cc(O)c(O)c(O)c3)c2)[C@@H](OC(=O)c2cc(O)c(O)c(OC(=O)c3cc(O)c(O)c(O)c3)c2)[C@@H]1OC(=O)c1cc(O)c(O)c(OC(=O)c2cc(O)c(O)c(O)c2)c1)c1cc(O)c(O)c(OC(=O)c2cc(O)c(O)c(O)c2)c1 | 96*

Screening data from PubChem BioAssay.
